Screens as filed in PubChem BioAssay.
GRP78 ERSR act: inducers of ER stress response in human glioma cells; AID 602332; U87-MG GRP78 promoter luciferase reporter, 16 h; actives 0.02% (n = 420,000); Potency, µM, for the others: at the top dose activation, actives largely listed as activators; note: potency is the fitted concentration of half-maximal effect; series mostly up to about 76 µM; % of control where 0% means no effect; nearly all actives have a fitted effect of over 35% in size
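ERSR induction read as luciferase luminescence (Bright-Glo, 10 min at room temperature) in stably transfected human U87-MG glioma cells exposed to compounds for 16 h, using GRP78 as sensor.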
Mm-Cpn inhibitor: inhibitors of Methanococcus maripaludis chaperonin TRiC (MmCpn) | purified Mm-Cpn ATPase, ADP Transcreener TR-FRET | Potency, µM (top dose mostly 76.9 µM), inactives show at the top dose activity, negative = inhibition, most hits filed as inhibitors | actives 0.031% (n = 330,000) | AID 504842; note: potency is the fitted concentration of half-maximal effect; % is set by controls: 0 for no effect and ±100 for the full control effect; nearly all actives have a fitted effect of over 80% in size
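Quantitative HTS used 25 nM Mm-CPN and 10 uM ATP in magnesium/KCl Tris buffer, pH 7.4, with 1 mM DTT. Hydrolysis ran 30 min at 37°C; ADP was read by HTRF.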
CCT modulator: cytosolic chaperonin activity modulation. activity change, % (test concentration not listed), hits read low. purified chaperonin ATPase assay, HTRF ADP detection, 30 min. AID 651819. actives 0.3% (n = 360,000); in the data active = activity change below about -30%; note: % is set by controls: 0 for no effect and ±100 for the full control effect
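TRiC (40 or 20 nM final, by batch activity) in 30 mM Tris pH 7.4, 100 mM KCl, 5 mM MgCl2, 1 mM DTT was treated with compound at 76 uM single dose, then 10 uM ATP, 30 min at 37 °C. ADP was read by HTRF Transcreener.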
Akt phos inh: inhibitors of Akt phosphorylation; Neuro2A IGF-stimulated pAkt S473 HTRF, 20 min; stronger effect = lower value; activity change, % for hits at 50 µM; actives 0.32% (n = 360,000); AID 651550; in the data active = activity change below about -80%; note: % is set by controls: 0 for no effect and ±100 for the full control effect
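Neuro2A cells in DMEM with 0.5% FBS, overnight at 37 deg C, given compound at single 50 µM final, then IGF (6 nM final) for 20 min at 37 deg C. Lysed; phospho-Akt Ser473 by HTRF after 24 h, 665/615 ratio.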
mIDH1 inhibitor: blocks human mutant IDH1 R132H enzyme; O75874; IDH1-R132H enzyme, NADPH consumption, diaphorase/resazurin fluorescence; Potency, µM (highest dose often 76.6 µM), for the others: at the top dose activity change, negative = inhibition, most hits filed as inhibitors; actives 0.093% (n = 390,000); note: potency is the fitted concentration of half-maximal effect; % is set by controls: 0 for no effect and ±100 for the full control effect; nearly all actives have a fitted effect of over 65% in size
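IDH1-R132H (0.5 ug/mL dispensed) in pH 7.5 Tris buffer was preincubated 30 min with compound, then given a substrate mix of 0.016 mM NADPH and 2 mM alpha-KG for 80 min at room temperature; remaining NADPH was read by diaphorase/resazurin fluorescence.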
GLS inhibitor: inhibitors of human glutaminase (GLS); GLS enzymatic activity, qHTS titration; Potency, µM (doses to about 45.5 µM), without a hit: at the top dose activity change, negative = inhibition, hits mostly inhibitors; AID 624170; O94925; actives 0.21% (n = 410,000); note: potency is the fitted concentration of half-maximal effect; % is set by controls: 0 for no effect and ±100 for the full control effect
Target sequence (O94925 whole entry, looked up): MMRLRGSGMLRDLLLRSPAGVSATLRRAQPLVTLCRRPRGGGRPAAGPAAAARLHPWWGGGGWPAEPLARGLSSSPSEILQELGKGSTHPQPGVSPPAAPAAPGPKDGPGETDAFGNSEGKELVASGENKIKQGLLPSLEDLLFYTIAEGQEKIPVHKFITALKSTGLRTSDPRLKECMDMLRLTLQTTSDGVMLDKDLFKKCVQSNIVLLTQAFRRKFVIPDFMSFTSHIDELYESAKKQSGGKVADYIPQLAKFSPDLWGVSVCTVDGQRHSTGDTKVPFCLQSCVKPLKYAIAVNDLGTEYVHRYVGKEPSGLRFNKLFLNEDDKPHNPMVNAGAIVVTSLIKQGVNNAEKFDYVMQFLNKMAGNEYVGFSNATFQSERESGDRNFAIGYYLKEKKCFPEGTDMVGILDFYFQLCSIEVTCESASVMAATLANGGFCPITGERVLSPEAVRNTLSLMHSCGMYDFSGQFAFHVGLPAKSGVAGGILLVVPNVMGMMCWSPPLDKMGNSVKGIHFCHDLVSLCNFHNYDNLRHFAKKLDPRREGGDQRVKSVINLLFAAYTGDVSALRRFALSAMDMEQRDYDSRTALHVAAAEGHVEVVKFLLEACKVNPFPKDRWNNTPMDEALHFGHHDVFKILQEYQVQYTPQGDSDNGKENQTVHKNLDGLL
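Glutamate formation by hKGA was monitored fluorometrically using coupled glutamate oxidase, HRP and Amplex Red. Substrate was added as 1 mM L-glutamine solution; incubation was 30 min at RT after an initial read.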
Active calls of the source: *; i = inactive; ? = inconclusive; nt = no result shown; ! = repeats disagree. Most compounds without a hit are left out; they make up all but 0.85% or so of the library. Unless noted, calls come from the whole dose curve; as a rule, active = well fitted curve in the direction sought with a large enough effect; inconclusive = small, poorly fitted or top-dose-only effect, or another doubt; inactive = no such curve, though single readings can be large; an effect the other way counts as inactive or inconclusive.

SMILES | GRP78 ERSR act | Mm-Cpn inhibitor | CCT modulator | Akt phos inh | mIDH1 inhibitor | GLS inhibitor
CCC(=O)Nc1nc(-c2cc([N+](=O)[O-])cs2)cs1 | 3% | 35µM* | 2 | i | -5% | 12%
CC(=O)Nc1ccc(-c2cn3ccsc3n2)cc1 | -12% | -1% | -3 | i | -4% | -8%
COc1ccc(N=C2S/C(=C\c3ccc(OCC(=O)O)cc3)C(=O)N2CCc2c[nH]c3ccccc23)cc1 | -1% | 4% | 2 | i | 4% | 10µM*
CCC(C)NS(=O)(=O)c1ccc(OC)c(Cl)c1Cl (configuration not stated) | -3% | -2% | -1 | -122%* | 0% | 2%
Cc1sc2ncnc(N)c2c1C | -3% | 0% | -55* | i | -4% | 0%
COc1ccc(NC(=O)CCS(=O)(=O)c2cccc3nonc23)c(OC)c1 | -4% | 1% | -1 | -113%* | 7% | -13%
CCCCc1c(O)nc(SCC(=O)N2CCOCC2)n(-c2ccccc2OC)c1=O | -1% | 1% | 1 | i | -3% | -4%
CC(C)(C)n1ncc2c(=O)n(Cc3ccc(Cl)c(F)c3)cnc21 | -3% | nt | nt | nt | nt | nt
Cc1ccc2nc(Nc3ccc(C)c(Cl)c3)c3nncn3c2c1 | -3% | 1% | 2 | i | 13% | -4%
CCOc1ccc(C2=C(C(C)=O)Sc3nnc(C)n3N2C(C)=O)cc1 | 1% | nt | nt | nt | ? | 7%
O=C1CC(=O)N(Cc2ccco2)C(=O)N1 | -3% | -1% | 1 | i | 0% | 10µM*
CCn1cc(C(=O)N2CCCc3ccccc32)c2cc(OC)c(OC)cc2c1=O | -1% | 3% | -30* | i | 2% | 1%
COCc1nnc(NC(=O)c2ccco2)s1 | 1% | 2% | -4 | i | 0% | -13%
O=S(=O)(c1ccc(Cl)s1)N1CCN(C/C=C/c2ccccc2)CC1 | -2% | ? | 0 | i | 2% | 5%
COc1ccc2c(c1)-c1nc(-n3ncc(C(=O)N(C)CCO)c3C3CC3)ncc1CC2 | 2% | nt | nt | nt | nt | nt
Cc1c(C(=O)NCc2ccco2)cnn1-c1ncc2c(n1)-c1ccccc1CC2 | 7% | nt | nt | nt | nt | nt
CCCCC(=O)Nc1nnc(-c2ccc(OC)cc2)s1 | 1% | 1% | -1 | i | 1% | -4%
Nn1c(SCC(=O)NC2CCCc3ccccc32)nnc1-c1cccs1 (configuration not stated) | -2% | 1% | -2 | -103%* | -2% | 1%
COCCn1c(=N)c(C(=O)NCCc2ccc(OC)cc2)cc2c(=O)n3cccc(C)c3nc21 | -6% | 1% | 1 | -107%* | 3% | -17%
CCc1cc(C(=O)NCC2Cc3cccc(-c4ccc(C(=O)OC)cn4)c3O2)no1 (configuration not stated) | -6% | nt | nt | nt | nt | nt
C=CCSC1=N/C(=C\c2ccc3c(c2)OCO3)C(=O)S1 | -2% | 2% | 0 | i | 1% | 7%
Cn1nc(C(=O)OCC(=O)NCCc2ccccc2)c2ccccc2c1=O | 1% | 3% | -32* | i | 0% | 7%
COc1ccccc1-c1csc(N2CCC(C(N)=O)CC2)n1 | nt | 2% | nt | nt | nt | nt
CN(C)C(=S)c1ccc2ccccc2n1 | -4% | 2% | -1 | -120%* | 2% | -2%
COc1ccccc1C1CN(Cc2cccc3nccnc23)Cc2ccccc2O1 (configuration not stated) | -2% | nt | nt | nt | nt | nt
SMILES | GRP78 ERSR act | Mm-Cpn inhibitor | CCT modulator | Akt phos inh | mIDH1 inhibitor | GLS inhibitor
Cc1cccc(C(=O)NNS(=O)(=O)c2ccccc2)c1O | 10% | -1% | -2 | i | -1% | 6.3µM*
Cn1c(NCCO)nc2c1c(=O)n(Cc1ccccc1Cl)c(=O)n2C | -1% | nt | nt | nt | 9% | 5µM*
COC(=O)[C@@H]1CCCN1Cc1ccc2c(c1)CN(Cc1ccc3c(c1)CCCN3C)CCO2 | 0% | nt | nt | nt | nt | nt
CCn1c(-c2ccccc2F)nc2cc(NC(C)=O)cc(C(=O)NCc3ncc(C)[nH]3)c21 | -3% | nt | nt | nt | nt | nt
CCN(CC)c1ccc(NC(=O)Nc2ccc(C(C)=O)cc2)cc1 | -1% | -4% | 0 | i | -5% | 16%
CCCCNC(=S)N/N=C/c1cccc(OCC)c1O | 3% | -1% | -1 | i | -3% | 8.9µM*
CCn1c(=N)c(S(=O)(=O)c2ccccc2)cc2c(=O)n3ccccc3nc21 | -9% | 1% | -2 | i | 0% | -4%
COc1ccccc1Cn1c(=S)[nH]c2cc(C(=O)NCCN(C)C)ccc2c1=O | 2% | -1% | 2 | i | 2% | 10µM*
COc1ccc(CCn2c(=N)c(S(=O)(=O)c3ccccc3)cc3c(=O)n4ccccc4nc32)cc1 | -4% | 0% | 2 | i | 3% | -1%
Cc1c(C(=O)N2CCCC(c3ccccc3)C2)sc2ncnc(NCCc3ccccn3)c12 (configuration not stated) | 1% | nt | nt | nt | nt | nt
CC(C)(C)c1ccc(OCC(O)CN2CCN(C(=O)c3ccccc3)CC2)cc1 (configuration not stated) | -4% | 1% | -4 | i | -4% | -3%
O=C(CSc1nnc2n(C3CCCC3)c(=O)c3ccccc3n12)N1CCCCCC1 | -5% | 0% | -3 | i | 12% | 1%
O=C(COC(=O)c1cc(=O)[nH]c2ccc(Br)cc12)c1ccccc1 | -4% | -4% | -33* | i | -7% | -21%
O=c1c2[nH]c3ccccc3c2ncn1Cc1ccncc1 | -6% | 0% | 2 | -94%* | 2% | -3%
CCc1ccc(N(C(=O)c2ccco2)C(C(=O)NC2CCCC2)c2ccncc2)cc1 (configuration not stated) | 12% | 1% | -1 | i | -11% | 5%
CCOc1ccc(CCNC(=O)CS(=O)Cc2nc(-c3ccccc3Cl)oc2C)cc1OCC (configuration not stated) | -5% | 2% | 0 | i | -6% | -2%
COc1cc(=O)n2c(c1C(=O)N(C)Cc1nonc1C)CCN(C(=O)c1cc(C)cc(C)c1)CC2 | 7% | nt | nt | nt | nt | nt
COc1ccc(S(=O)(=O)N2CCN(C(=O)NC3CCCCC3)CC2)cc1OC | -5% | 1% | -2 | -106%* | -5% | -1%
O=C(Nc1cccnc1)c1cc2c(s1)-c1ccccc1OC2 | -6% | -1% | -71* | nt | 9% | 2%
CCOc1ncccc1C(=O)Nc1nnc(C2CC2)s1 | -3% | -7% | -30* | i | 6% | -12%
